The results in this text go back to the supplement of paper PMC6992640.

The assay has as its system WHIM2 (cells of a triple-negative basal-like breast cancer xenograft). In words: cell viability of combination (% of vehicle); higher = less cytotoxic. As to conditions: 1 µM; 72 h; partner dose: 10 nM. As for the experimental part:
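PDX cells were treated for 72 h with each drug at 1 µM plus afatinib (10 nM; 1 µM for WHIM30). Luciferase viability is expressed as percent of vehicle.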
`CCC(NC(=O)C(C)NC)C(=O)N1CC(O)CC1Cc1c(-c2[nH]c3cc(F)ccc3c2CC2CC(O)CN2C(=O)C(CC)NC(=O)C(C)NC)[nH]c2cc(F)ccc12` (stereo unspecified) + CN(C)C/C=C/C(=O)Nc1cc2c(Nc3ccc(F)c(Cl)c3)ncnc2cc1O[C@H]1CCOC1 [Afatinib]: the “cell viability of combination” value was 19.1. For `CCOc1cc2ncc(C#N)c(Nc3ccc(OCc4ccccn4)c(Cl)c3)c2cc1NC(=O)C=CCN(C)C` [Neratinib (HKI-272)] + CN(C)C/C=C/C(=O)Nc1cc2c(Nc3ccc(F)c(Cl)c3)ncnc2cc1O[C@H]1CCOC1 [Afatinib] the value was 25.5; for `COc1ccccc1OCCNCC(O)COc1cccc2[nH]c3ccccc3c12` (stereo unspecified) [Carvedilol] + CN(C)C/C=C/C(=O)Nc1cc2c(Nc3ccc(F)c(Cl)c3)ncnc2cc1O[C@H]1CCOC1 [Afatinib], 41.1; for `Clc1ccc(CSC(Cn2ccnc2)c2ccc(Cl)cc2Cl)cc1.O=[N+]([O-])O` (stereo unspecified) [Sulconazole Nitrate] + CN(C)C/C=C/C(=O)Nc1cc2c(Nc3ccc(F)c(Cl)c3)ncnc2cc1O[C@H]1CCOC1 [Afatinib], 49.5. For `C=C1C(=CC=C2CCCC3(C)C2CCC3C(C)C=CC(C)C(C)C)CC(O)CC1O` (stereo unspecified) [Doxercalciferol] + CN(C)C/C=C/C(=O)Nc1cc2c(Nc3ccc(F)c(Cl)c3)ncnc2cc1O[C@H]1CCOC1 [Afatinib] the value was 37.1.

`CC(=O)c1cc2c(o1)C(=O)c1ccccc1C2=O` [Napabucasin] + CN(C)C/C=C/C(=O)Nc1cc2c(Nc3ccc(F)c(Cl)c3)ncnc2cc1O[C@H]1CCOC1 [Afatinib]: the “cell viability of combination” value amounted to 29.7.
